Measured values taken from the supplement of paper PMC10849652.
Targets with a hit are over-represented here; the source holds about 7,900 in all. About 0.6% of all pairs of compound and target were hits. Unmarked numbers belong to inactive results.

Columns and labels:
Experiment in all cases: log2 fold change, soluble protein after heating vs DMSO (PISA); higher = thermal stabilisation; K562 cells, 10 uM, 30 min; active = over 0.2 and 3.5 SD of the protein, either way, in both replicates (recomputed)
IRAK-1-4 Inhibitor I = compound: C1COCCN1CCN2C3=CC=CC=C3N=C2NC(=O)C4=CC(=CC=C4)[N+](=O)[O-] [IRAK-1-4 Inhibitor I]
In short: (§1)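 K562 cells (2×10^6 cells/mL) were treated with 10 μM compound for 30 min, and aliquots were heated for 3 min over 48°C-58°C. Pooled aliquots were extracted in PBS with 0.5% NP-40 at 4°C, and the supernatant after 21,000xg for 90 min was measured by TMTpro 16plex LC-MS/MS with channel sums equalised. Reported thermal stability, relative to control samples and from duplicates, is a log2 fold change.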

ibrutinib = compound: C=CC(=O)N1CCC[C@@H](n2nc(-c3ccc(Oc4ccccc4)cc3)c3c(N)ncnc32)C1 [ibrutinib]
In short: as §1

[1] = compound: CC(=O)c1cnc2ccc(-c3cc(Cl)c(O)c(Cl)c3)nc2c1N[C@H]1CC[C@H](CN(C)C)CC1
In short: as §1

ralimetinib = compound: CC(C)(C)Cn1c(N)nc2ccc(-c3[nH]c(C(C)(C)C)nc3-c3ccc(F)cc3)nc21 [ralimetinib]
In short: as §1

[2] = compound: CC(C)(O)CC(=O)NCCn1ccc2ncnc(Nc3ccc(Oc4cccc(C(F)(F)F)c4)c(Cl)c3)c21
In short: as §1

[3] = compound: CC(C)C1=C2N=C(C=C(N2N=C1)NCC3=CC=CC=C3)NCCCCCCN
In short: as §1

[4] = compound: CC(C)C[C@@H](C=O)NC(=O)[C@H](CC(C)C)NC(=O)[C@H](CC(C)C)NC(=O)OCc1ccccc1
In short: as §1

pinometostat = compound: CC(C)N(C[C@H]1O[C@@H](n2cnc3c(N)ncnc32)[C@H](O)[C@@H]1O)[C@H]1C[C@@H](CCc2nc3cc(C(C)(C)C)ccc3[nH]2)C1 [pinometostat]
In short: as §1

[5] = compound: CC1=C(C(CC(=O)N1)C2=CC=C(C=C2)C(F)(F)F)C(=O)NC3=C(C=C4C(=C3)C=NN4)F
In short: as §1

[6] = compound: CC1=C(C2=C(C=C1)C(=O)C3=CC=CC=C3N2CCCN)C
In short: as §1

[7] = compound: CC1=C(C=C(C=C1)NC(=O)C2=CC(=CC=C2)C(C)(C)C#N)NC3=CC4=C(C=C3)N=CN(C4=O)C
In short: as §1

[8] = compound: CC1=C(C=C(C=C1)NC(=O)C2=CC(=CC=C2)N(C)C)NC(=O)C3=CC=C(C=C3)O
In short: as §1

[9] = compound: CC1=CC=C(C=C1)SC2=C3C=C(SC3=CN=C2)C(=O)N
In short: as §1

[10] = compound: CC1=NC(=CC=C1)C2=C(N=C(N2)C(C)(C)C)C3=CC4=NC=CN=C4C=C3
In short: as §1

Nexturastat A = compound: CCCCN(Cc1ccc(C(=O)NO)cc1)C(=O)Nc1ccccc1 [Nexturastat A]
In short: as §1

vemurafenib = compound: CCCS(=O)(=O)Nc1ccc(F)c(C(=O)c2c[nH]c3ncc(-c4ccc(Cl)cc4)cc23)c1F [vemurafenib]
In short: as §1

[11] = compound: CCCS(=O)(=O)Nc1ccc(F)c(C(=O)c2c[nH]c3ncc(Cl)cc23)c1F
In short: as §1

[12] = compound: CCCc1cc(C)[nH]c(=O)c1CNC(=O)c1cc(-c2ccnc(N3CCN(C)CC3)c2)cc2c1cnn2C(C)C
In short: as §1

givinostat = compound: CCN(CC)Cc1ccc2cc(COC(=O)Nc3ccc(C(=O)NO)cc3)ccc2c1 [givinostat]
In short: as §1

barasertib = compound: CCN(CCCOc1ccc2c(Nc3cc(CC(=O)Nc4cccc(F)c4)[nH]n3)ncnc2c1)CCOP(=O)(O)O [barasertib]
In short: as §1

UniProt O14524, sequence (O14524 whole entry, looked up): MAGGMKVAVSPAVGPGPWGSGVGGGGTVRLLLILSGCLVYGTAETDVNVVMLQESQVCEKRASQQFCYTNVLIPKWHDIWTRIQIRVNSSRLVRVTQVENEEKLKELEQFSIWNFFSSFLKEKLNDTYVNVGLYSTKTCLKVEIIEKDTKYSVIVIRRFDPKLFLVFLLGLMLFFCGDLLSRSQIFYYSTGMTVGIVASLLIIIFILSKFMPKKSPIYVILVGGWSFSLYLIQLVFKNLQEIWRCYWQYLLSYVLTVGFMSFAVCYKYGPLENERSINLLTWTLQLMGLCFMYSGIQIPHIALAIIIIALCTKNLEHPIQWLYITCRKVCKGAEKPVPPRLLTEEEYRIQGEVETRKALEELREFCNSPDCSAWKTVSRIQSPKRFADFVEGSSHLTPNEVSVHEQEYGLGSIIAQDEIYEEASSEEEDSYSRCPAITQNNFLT
UniProt Q01804, sequence (Q01804 whole entry, looked up): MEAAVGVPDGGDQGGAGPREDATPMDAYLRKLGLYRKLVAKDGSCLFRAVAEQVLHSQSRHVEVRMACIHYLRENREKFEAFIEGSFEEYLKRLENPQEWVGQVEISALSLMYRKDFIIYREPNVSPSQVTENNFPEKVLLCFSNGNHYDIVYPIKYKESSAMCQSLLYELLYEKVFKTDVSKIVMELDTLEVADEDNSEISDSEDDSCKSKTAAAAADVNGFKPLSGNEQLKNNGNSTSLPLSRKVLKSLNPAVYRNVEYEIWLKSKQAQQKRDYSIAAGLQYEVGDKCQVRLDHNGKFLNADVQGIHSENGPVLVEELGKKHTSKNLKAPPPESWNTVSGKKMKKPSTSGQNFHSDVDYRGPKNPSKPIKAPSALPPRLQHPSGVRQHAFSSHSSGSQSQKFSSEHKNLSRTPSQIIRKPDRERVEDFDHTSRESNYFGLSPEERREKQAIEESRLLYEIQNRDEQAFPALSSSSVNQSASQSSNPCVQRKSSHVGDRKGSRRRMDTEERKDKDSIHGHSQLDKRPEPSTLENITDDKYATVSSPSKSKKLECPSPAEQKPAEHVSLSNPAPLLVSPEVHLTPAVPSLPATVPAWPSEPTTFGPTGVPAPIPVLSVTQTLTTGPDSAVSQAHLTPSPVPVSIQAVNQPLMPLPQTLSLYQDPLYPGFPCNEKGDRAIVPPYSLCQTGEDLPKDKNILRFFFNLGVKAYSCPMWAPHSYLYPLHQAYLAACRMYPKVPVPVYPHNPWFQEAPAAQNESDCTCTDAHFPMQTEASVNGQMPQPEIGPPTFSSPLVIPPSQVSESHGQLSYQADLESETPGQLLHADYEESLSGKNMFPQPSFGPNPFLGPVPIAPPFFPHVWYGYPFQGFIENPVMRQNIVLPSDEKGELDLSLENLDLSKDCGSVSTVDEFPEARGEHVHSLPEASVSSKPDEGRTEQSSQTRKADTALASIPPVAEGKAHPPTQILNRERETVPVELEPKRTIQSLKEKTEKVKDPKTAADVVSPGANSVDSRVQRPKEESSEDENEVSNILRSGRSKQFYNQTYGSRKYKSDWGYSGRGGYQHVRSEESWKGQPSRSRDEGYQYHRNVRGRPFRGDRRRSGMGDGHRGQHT
UniProt Q9HBL8, sequence (Q9HBL8 whole entry, looked up): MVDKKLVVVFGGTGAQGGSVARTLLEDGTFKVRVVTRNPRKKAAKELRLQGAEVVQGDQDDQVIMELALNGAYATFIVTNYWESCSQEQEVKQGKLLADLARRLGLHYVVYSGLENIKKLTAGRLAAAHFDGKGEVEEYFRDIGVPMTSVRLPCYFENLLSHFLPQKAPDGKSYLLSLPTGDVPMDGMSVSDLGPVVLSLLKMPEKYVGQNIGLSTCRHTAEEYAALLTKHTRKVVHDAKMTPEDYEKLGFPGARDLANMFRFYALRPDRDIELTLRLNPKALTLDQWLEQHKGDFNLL
UniProt O95169, sequence (O95169 whole entry, looked up): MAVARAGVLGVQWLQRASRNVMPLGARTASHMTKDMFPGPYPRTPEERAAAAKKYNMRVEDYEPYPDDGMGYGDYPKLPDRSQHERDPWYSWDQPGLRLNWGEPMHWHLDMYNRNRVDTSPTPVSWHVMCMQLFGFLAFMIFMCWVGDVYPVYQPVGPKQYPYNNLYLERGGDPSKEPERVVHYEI
UniProt O60313, sequence (O60313 whole entry, looked up): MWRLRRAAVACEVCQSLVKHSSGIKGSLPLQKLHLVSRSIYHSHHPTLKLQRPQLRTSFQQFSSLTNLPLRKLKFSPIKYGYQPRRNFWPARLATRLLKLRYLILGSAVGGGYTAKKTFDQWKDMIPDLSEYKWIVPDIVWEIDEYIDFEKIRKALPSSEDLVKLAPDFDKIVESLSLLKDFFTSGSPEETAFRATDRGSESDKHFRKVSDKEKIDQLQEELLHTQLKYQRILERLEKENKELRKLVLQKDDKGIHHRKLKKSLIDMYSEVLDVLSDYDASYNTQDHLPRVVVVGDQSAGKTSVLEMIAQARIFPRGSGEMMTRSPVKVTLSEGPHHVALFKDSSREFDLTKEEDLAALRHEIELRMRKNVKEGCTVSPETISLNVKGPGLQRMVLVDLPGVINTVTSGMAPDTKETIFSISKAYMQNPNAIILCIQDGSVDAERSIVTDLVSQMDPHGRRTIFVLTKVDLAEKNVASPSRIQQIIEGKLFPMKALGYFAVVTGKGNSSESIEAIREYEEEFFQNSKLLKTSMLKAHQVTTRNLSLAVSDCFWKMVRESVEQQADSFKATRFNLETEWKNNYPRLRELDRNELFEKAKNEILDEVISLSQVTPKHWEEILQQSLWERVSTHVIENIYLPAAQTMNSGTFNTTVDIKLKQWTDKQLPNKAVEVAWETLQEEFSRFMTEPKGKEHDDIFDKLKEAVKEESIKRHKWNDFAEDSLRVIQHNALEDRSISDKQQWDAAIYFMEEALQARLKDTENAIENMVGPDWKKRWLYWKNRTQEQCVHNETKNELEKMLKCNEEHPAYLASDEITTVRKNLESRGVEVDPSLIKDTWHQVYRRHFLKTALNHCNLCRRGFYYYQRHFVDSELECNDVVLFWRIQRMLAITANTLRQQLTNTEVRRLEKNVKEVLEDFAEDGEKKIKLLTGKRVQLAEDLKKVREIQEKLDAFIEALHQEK
UniProt Q330K2, sequence (Q330K2 whole entry, looked up): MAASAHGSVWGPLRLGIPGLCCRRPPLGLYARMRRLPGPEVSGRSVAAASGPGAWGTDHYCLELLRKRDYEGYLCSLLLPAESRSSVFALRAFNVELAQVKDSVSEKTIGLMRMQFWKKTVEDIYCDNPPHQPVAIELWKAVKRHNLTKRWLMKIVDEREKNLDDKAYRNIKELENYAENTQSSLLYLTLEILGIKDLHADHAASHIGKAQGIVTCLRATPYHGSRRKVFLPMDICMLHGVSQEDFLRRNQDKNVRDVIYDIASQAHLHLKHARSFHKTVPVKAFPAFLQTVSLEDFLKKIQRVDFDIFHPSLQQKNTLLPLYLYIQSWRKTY
UniProt Q7L1V2, sequence (Q7L1V2 whole entry, looked up): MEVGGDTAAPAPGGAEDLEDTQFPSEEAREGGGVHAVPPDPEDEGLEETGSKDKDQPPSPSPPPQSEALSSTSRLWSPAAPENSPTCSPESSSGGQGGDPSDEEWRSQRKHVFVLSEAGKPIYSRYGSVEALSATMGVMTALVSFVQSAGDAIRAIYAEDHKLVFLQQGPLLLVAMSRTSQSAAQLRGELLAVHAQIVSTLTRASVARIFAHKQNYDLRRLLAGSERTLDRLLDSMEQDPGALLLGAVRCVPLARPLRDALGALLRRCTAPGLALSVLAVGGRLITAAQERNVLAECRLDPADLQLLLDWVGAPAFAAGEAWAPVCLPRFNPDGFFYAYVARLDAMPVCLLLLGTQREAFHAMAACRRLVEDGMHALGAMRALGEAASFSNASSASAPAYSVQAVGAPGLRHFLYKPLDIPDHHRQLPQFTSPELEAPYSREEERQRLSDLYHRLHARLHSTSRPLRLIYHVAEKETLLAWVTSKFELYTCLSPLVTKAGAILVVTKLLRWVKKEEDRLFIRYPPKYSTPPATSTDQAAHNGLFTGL
UniProt Q99747, sequence (Q99747 whole entry, looked up): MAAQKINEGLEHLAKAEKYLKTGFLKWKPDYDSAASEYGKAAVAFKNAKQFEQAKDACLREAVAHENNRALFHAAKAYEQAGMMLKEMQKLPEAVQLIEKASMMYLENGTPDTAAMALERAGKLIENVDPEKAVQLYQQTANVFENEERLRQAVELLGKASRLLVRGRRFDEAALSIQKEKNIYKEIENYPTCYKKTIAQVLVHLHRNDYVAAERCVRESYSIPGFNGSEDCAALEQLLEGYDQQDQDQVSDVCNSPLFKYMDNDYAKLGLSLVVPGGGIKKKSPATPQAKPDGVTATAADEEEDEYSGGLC
UniProt O00483, sequence (O00483 whole entry, looked up): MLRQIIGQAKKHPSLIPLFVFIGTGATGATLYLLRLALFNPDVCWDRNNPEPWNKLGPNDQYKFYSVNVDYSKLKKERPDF
UniProt Q16656, sequence (Q16656 whole entry, looked up): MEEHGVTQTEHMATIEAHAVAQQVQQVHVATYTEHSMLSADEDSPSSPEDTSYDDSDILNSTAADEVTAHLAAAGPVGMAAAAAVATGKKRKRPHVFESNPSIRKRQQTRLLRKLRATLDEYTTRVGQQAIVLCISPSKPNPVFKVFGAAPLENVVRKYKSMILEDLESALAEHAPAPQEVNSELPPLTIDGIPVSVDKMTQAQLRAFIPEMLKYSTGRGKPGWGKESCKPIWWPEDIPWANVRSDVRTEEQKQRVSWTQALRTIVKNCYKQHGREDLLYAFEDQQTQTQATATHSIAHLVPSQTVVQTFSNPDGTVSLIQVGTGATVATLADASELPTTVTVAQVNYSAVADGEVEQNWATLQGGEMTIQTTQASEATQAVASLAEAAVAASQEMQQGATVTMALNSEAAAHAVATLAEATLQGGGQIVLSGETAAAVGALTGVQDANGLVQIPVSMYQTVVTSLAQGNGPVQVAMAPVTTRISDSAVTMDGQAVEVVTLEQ

Row | Target | log2 fold change (IRAK-1-4 Inhibitor I) | log2 fold change (ibrutinib) | log2 fold change [1] | log2 fold change (ralimetinib) | log2 fold change [2] | log2 fold change [3] | log2 fold change [4] | log2 fold change (pinometostat) | log2 fold change [5] | log2 fold change [6] | log2 fold change [7] | log2 fold change [8] | log2 fold change [9] | log2 fold change [10] | log2 fold change (Nexturastat A) | log2 fold change (vemurafenib) | log2 fold change [11] | log2 fold change [12] | log2 fold change (givinostat) | log2 fold change (barasertib)
1 | MRPS35 (UniProt P82673) | -0.035 | 0.004 | -0.082 | -0.035 | -0.047 | -0.024 | 0.083 | 0.078 | 0.006 | -0.186 | -0.016 | -0.013 | -0.04 | -0.007 | 0.167 | -0.063 | -0.022 | 0.149 | 0.017 | -0.034
2 | MRPS15 (UniProt P82914) | -0.062 | -0.022 | -0.024 | 0.014 | -0.12 | -0.041 | 0.004 | 0.041 | -0.01 | -0.2 | 0.04 | -0.026 | -0.017 | -0.022 | 0.058 | -0.037 | 0.062 | 0.023 | 0.027 | 0.004
3 | MRPS12 (UniProt O15235) | 0.05 | -0.031 | -0.033 | -0.017 | -0.053 | -0.123 | 0.092 | 0.111 | 0.014 | -0.224 | -0.034 | -0.094 | 0.054 | -0.069 | 0.201 | -0.146 | 0.032 | -0.002 | 0.077 | -0.054
4 | NAPG (UniProt Q99747) | -0.071 | -0.014 | -0.067 | -0.012 | -0.069 | -0.248 | 0.028 | 0.016 | 0 | 0.016 | 0.044 | -0.115 | 0.077 | 0.006 | 0.004 | 0.067 | 0.155 | 0.045 | 0.123 | 0.107
5 | OTUD4 (UniProt Q01804) | 0.007 | 0.008 | -0.029 | 0.1 | 0.013 | 0.035 | 0.052 | 0.128 | -0.033 | 0.244 | -0.038 | -0.017 | -0.035 | -0.069 | 0.055 | -0.016 | 0.007 | -0.03 | 0.05 | -0.083
6 | MON1B (UniProt Q7L1V2) | 0.047 | 0.037 | -0.013 | 0.095 | -0.006 | -0.406 (active) | 0 | -0.039 | -0.023 | 0 | 0.064 | -0.003 | 0.071 | 0.019 | -0.058 | -0.005 | 0.032 | -0.036 | 0.024 | 0.005
7 | NRF1 isoform 4 (UniProt Q16656) | -0.014 | -0.007 | -0.059 | 0.024 | 0.082 | -0.125 | -0.025 | -0.004 | -0.037 | -0.419 (active) | 0.002 | 0.03 | -0.015 | 0.051 | -0.316 | 0.004 | 0.081 | -0.007 | 0.042 | 0.034
8 | NEMP1 (UniProt O14524) | 0.003 | -0.01 | -0.081 | -0.03 | -0.023 | -0.508 (active) | 0.08 | 0.009 | 0.099 | -0.119 | -0.051 | 0.037 | 0.031 | -0.022 | -0.057 | -0.084 | -0.041 | -0.001 | -0.061 | -0.034
9 | MPP1 (UniProt Q00013) | -0.073 | -0.047 | -0.071 | 0.075 | -0.087 | -0.147 | 0.023 | 0.011 | -0.023 | 0.029 | 0.117 | -0.052 | 0.043 | 0.025 | 0.002 | 0.029 | 0.04 | 0.053 | 0.062 | 0.034
10 | NOP58 (UniProt Q9Y2X3) | -0.06 | 0.039 | -0.117 | -0.008 | 0.06 | 0.052 | 0.117 | 0.128 | -0.035 | -0.029 | -0.055 | -0.012 | -0.058 | -0.073 | 0.161 | 0.046 | 0.041 | 0.081 | 0.072 | -0.075
11 | NDUFB8 (UniProt O95169) | 0.001 | -0.01 | -0.004 | -0.063 | -0.36 (active) | -0.042 | 0.059 | 0.003 | 0.081 | 0.103 | 0.01 | -0.068 | 0.023 | 0.024 | 0.045 | 0.099 | -0.04 | -0.025 | -0.048 | 0.023
12 | NDUFAF6 (UniProt Q330K2) | 0.129 | -0.044 | -0.107 | 0.039 | -0.214 | -0.235 | 0.083 | -0.132 | 0.091 | -0.109 | 0.055 | 0.068 | 0.169 | 0.024 | -0.052 | -0.055 | 0.035 | -0.088 | -0.063 | -0.01
13 | OPA1 isoform 2 (UniProt O60313) | -0.008 | -0.009 | -0.05 | 0.043 | -0.201 | -0.375 (active) | 0.004 | 0.03 | -0.006 | 0.1 | 0.01 | -0.064 | 0.027 | -0.003 | -0.018 | -0.001 | 0.095 | -0.002 | 0.052 | 0.045
14 | MRPS33 (UniProt Q9Y291) | -0.006 | 0.022 | -0.004 | -0.038 | -0.069 | -0.034 | 0.122 | 0.096 | 0.096 | -0.158 | 0.075 | -0.078 | -0.025 | -0.004 | 0.098 | 0.023 | 0.073 | -0.042 | 0.043 | -0.015
15 | NMRAL1 (UniProt Q9HBL8) | 0.058 | 0.874 (active) | 0.467 | -0.016 | -0.121 | 0 | -0.007 | 0 | -0.257 | 0.281 | 1.01 (active) | 0.029 | 0.025 | -0.151 | -0.138 | 0.003 | -0.074 | 0.234 | 0.027 | -0.021
16 | NDUFA4 (UniProt O00483) | 0 | -0.019 | -0.024 | -0.098 | -0.029 | -0.018 | -0.009 | -0.013 | 0.032 | 0.126 | 0.046 | -0.069 | -0.003 | 0.049 | -0.033 | 0.002 | 0.018 | -0.023 | -0.099 | 0.044
